A selection: hits, their analogues and other compounds. The true share with any hit is near 2.4%.
D2 PAM-1 – Beta-Arrestin HTS for Positive Allosteric Modulators of the Human D2 Dopamine Receptor: Potentiators; D(2) dopamine receptor (Homo sapiens), P14416; potentiation, % (test concentration not listed); actives 0.23% (n = 360,000); DiscoveRx D2 beta-arrestin cells, luminescence, 90 min; 100% = 57 uM dopamine signal; in the data active means potentiation above about 50%
Target sequence (P14416 whole entry, looked up): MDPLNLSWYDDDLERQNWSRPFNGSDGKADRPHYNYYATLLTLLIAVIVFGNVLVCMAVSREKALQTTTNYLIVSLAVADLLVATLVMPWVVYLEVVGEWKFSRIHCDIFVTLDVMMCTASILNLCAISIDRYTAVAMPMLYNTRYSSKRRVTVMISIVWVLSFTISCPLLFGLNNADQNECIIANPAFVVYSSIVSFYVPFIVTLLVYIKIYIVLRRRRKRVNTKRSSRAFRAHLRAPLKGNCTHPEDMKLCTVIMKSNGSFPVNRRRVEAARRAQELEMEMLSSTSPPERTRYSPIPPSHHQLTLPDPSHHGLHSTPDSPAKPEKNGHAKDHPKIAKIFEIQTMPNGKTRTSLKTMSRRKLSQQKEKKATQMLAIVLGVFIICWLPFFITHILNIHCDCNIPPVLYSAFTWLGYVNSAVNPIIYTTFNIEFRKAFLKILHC
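PathHunter beta-arrestin assay in DiscoveRx D2 cells. Compounds were added with an EC20 of dopamine (50 nM final) for 90 min at 37 deg C. Luminescence was read 1 h after detection reagent, with 57 uM dopamine as the EC100 control.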
D2 ag-1 – HTS Assay for Allosteric Agonists of the Human D2 Dopamine Receptor: Primary Screen for Agonists. D(2) dopamine receptor (Homo sapiens), P14416. HEK293 T-REx D2 cells, calcium flux agonist mode. activation, % at 2 µM. actives 0.53% (n = 340,000);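 active means activation over 3 SD above normal in the single-dose calcium agonist read, cut at about 30% in these data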; further: 0% is about no effect
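Agonism is scored from calcium flux in a force-coupled, inducible HEK293 cell line expressing D2, read kinetically for 180 s after compound addition against dopamine controls.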
D2 PAM-2 – HTS Assay for Positive Allosteric Modulators of the Human D2 Dopamine Receptor: Primary Screen for Potentiators; D(2) dopamine receptor (Homo sapiens), P14416; HEK293 T-REx D2, calcium flux, EC20 dopamine potentiation; potentiation, % at 10 µM; actives 0.34% (n = 340,000);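 active means potentiation over 3 SD above the plate norm, cut at about 30% in these data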; further: 0% is about no effect
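Tetracycline-induced HEK293 T-REx cells force-coupled to calcium signalling expressed D2; compounds were pin-added after a 10 s baseline, read kinetically 180 s, then an EC20 dopamine challenge followed with a further 180 s calcium read.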
D2 antag – HTS Assay for Allosteric Antagonists of the Human D2 Dopamine Receptor: Primary Screen for Antagonists; actives 2% (n = 340,000); inhibition, % at 10 µM; AID 485344, 2010; D(2) dopamine receptor (Homo sapiens), P14416; HEK293 TREx D2 cells, calcium flux, dopamine EC80; in the data active means inhibition above about 30%; inactive means below that, where a call was filed; further: 0% is about no effect
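Compounds are added to dye-loaded, induced HEK293 T-REx cells coupled to calcium release via D2; after a 3 min kinetic read an EC80 dopamine stimulus is given and fluorescence is recorded for 3 more min.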
D2 ag-2 – Beta-Arrestin HTS for Positive Allosteric Modulators of the Human D2 Dopamine Receptor: Agonists | DiscoveRx PathHunter D2 beta-arrestin, luminescence, 90 min; 100% = 57 uM dopamine signal | activation, % (no concentration beside the values) | actives 0.084% (n = 360,000); in the data active means activation above about 40%
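Agonist mode: compounds alone added to overnight-plated D2 PathHunter cells for 90 min at 37 C, with 57 uM final dopamine (EC100) defining full response. Beta-arrestin recruitment detected by chemiluminescent reagent, read after 1 h at ambient temperature.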
The depositor's hits bear a star; u = inconclusive; x = not tested or not shown.

SMILES | D2 PAM-1 | D2 ag-1 | D2 PAM-2 | D2 antag | D2 ag-2
COc1ccc(C(=O)Nc2ccc(OCc3cc(=O)n4ccccc4n3)cc2)cc1 | x | 0.3 | -8.9 | x | x
CCN(CC)CCNC(=O)c1cc([N+](=O)[O-])c(N(C)C)cc1OC | -13.8 | -1.3 | -21.2 | 94.1* | -1.8
N#Cc1c(-c2ccco2)cc(-c2cccnc2)nc1N | 5.4 | 0.3 | 18.0 | -1.0 | -0.5
Cc1ccc(C(=O)O/N=C2\CCSc3ccc(C)cc32)cc1 | 0.1 | -0.2 | -0.3 | -4.5 | -3.3
COc1ccc(C(=O)N[C@H](C(=O)OCn2nnc3ccccc3c2=O)C(C)C)cc1 | -3.7 | 0.0 | 2.7 | -14.1 | -3.2
CCCCNC(=O)CSc1nc2ccccc2nc1Cc1ccc(Cl)cc1 | x | 0.5 | -5.1 | x | x
Nc1nonc1C(=O)NCCNC(=O)c1ccc(Cl)c(Cl)c1 | -7.5 | 0.0 | -7.1 | 13.4 | 0.1
Cc1ccc(C)c2[nH]c(=O)c(CN(CC3CCCO3)C(=S)NCc3ccco3)cc12 (stereo not given) | 0.5 | -1.2 | 1.6 | 6.2 | 1.4
Cc1ccc(Cn2cc(S(=O)(=O)c3ccc(C(C)C)cc3)c(=O)c3cc4c(cc32)OCO4)cc1 | 5.5 | 0.1 | 7.6 | 36.1* | -2.8
COc1cccc(Nc2nc(CC(C)=O)ns2)c1 | 9.9 | 0.1 | -11.2 | 32.8* | -0.1
Cc1cc(-c2nnc(SCC(=O)N3C(C)CCCC3C)o2)no1 (stereo not given) | 0.3 | -1.0 | 6.4 | -4.4 | -1.3
CCOc1ccc(C(=O)NCCc2sc3nc(-c4ccc(Cl)cc4)nn3c2C)cc1OCC | x | -0.9 | x | x | x
COc1ccccc1C(O)P(=O)(OC(C)C)c1ccc(N(C)C)cc1 (stereo not given) | -3.6 | 0.5 | -3.2 | 31.2* | 0.3
Clc1ccccc1CN(Cc1ccccc1)C(c1cccs1)c1nnnn1C1CCCC1 (stereo not given) | -17.3 | 0.1 | -6.3 | 50.0* | -5.1
CC1(Cc2ccc(F)cc2)C(=O)Nc2ccc(-c3cccnc3)cc21 (stereo not given) | -8.2 | x | x | x | 4.9
COc1ccc(CNC(=O)CCCN2C(=O)NC3(CCCC3)C2=O)cc1 | 15.7 | 0.4 | -6.9 | 3.3 | -0.8
Cc1ccc(C(=O)OC2CCOC2=O)cc1NC(=O)c1ccco1 (stereo not given) | 2.2 | 1.3 | -9.6 | 35.4* | -0.5
CCCCNC(=S)NCc1ccc2[nH]c(C)cc2c1 | -11.8 | -2.3 | 1.0 | 30.3* | 1.3
C=C(CN(C)C)C(=O)c1cc(OC)c(OC)cc1OC | -29.3 | x | x | x | -1.1
Cc1ccccc1C(=O)NCCNc1ccc([N+](=O)[O-])cc1 | -5.8 | -0.2 | -0.4 | 32.8* | -4.5
COc1ccc(Br)cc1/C=N/NC(=O)CNC(=O)/C=C/c1ccccc1 | -40.7 | -0.4 | -26.1 | 76.3* | -1.6
CCCn1cc(S(=O)(=O)CC(=O)NC2CCCCC2)c2ccccc21 | -23.9 | 0.2 | -11.6 | 50.5* | -0.2
C=Cc1ccc(Cn2c(C)c(C(=O)NCc3cccc(C)c3)sc2=O)cc1 | -3.2 | x | x | x | 1.7
COc1ccc(S(=O)(=O)O/N=C2\CCSc3ccc(C)cc32)cc1 | 72.1* | -0.3 | 2.7 | -3.8 | 12.5
O=c1[nH]c(CN2CCN(C/C=C/c3ccccc3)CC2)nc2ccccc12 | -23.9 | 29.0 | -26.5 | 63.4* | -0.2
SMILES | D2 PAM-1 | D2 ag-1 | D2 PAM-2 | D2 antag | D2 ag-2
O=C(NCCc1ccccc1)c1ccc(CS(=O)(=O)c2ccc(Cl)cc2)o1 | -12.5 | -0.3 | -0.3 | 31.0* | -2.7
Oc1c(CN2CCCC(C(F)(F)F)C2)cc(Cl)c2ccccc12 (stereo not given) | 7.6 | 0.2 | 22.0 | -30.6 | 3.6
CC(C)(C)Cn1c(=O)[nH]c(=O)c2cc([N+](=O)[O-])cnc21 | -6.2 | -1.2 | -0.8 | 35.4* | -1.5
O=C(CN1CCc2ccccc2C1)Nc1ccccc1Cl | -40.6 | 30.5* | -4.6 | 60.6* | 7.9
NC(=O)CC(NC(=O)c1ccc(Cl)cc1)C(=O)NCCc1ccc(S(N)(=O)=O)cc1 (stereo not given) | -4.2 | -0.4 | -4.8 | 10.5 | 9.8
NC(=O)c1ccc(N2CCN(c3ccccc3F)CC2)c([N+](=O)[O-])c1 | -4.5 | -0.1 | 41.4* | -16.0 | -2.6
Cc1cccc(N(C(=O)c2sc(C)nc2C)C(C(=O)NCc2ccco2)c2ccccc2)c1 (stereo not given) | -4.6 | -0.2 | 1.0 | 45.5* | -2.6
CC(=O)c1ccc(NC(=O)CSc2nc(-c3cccc(F)c3)nc3c2c(=O)n(C)c(=O)n3C)cc1 | x | 2.9 | -8.8 | x | x
N=C1/C(=C\c2coc3ccccc3c2=O)C(=O)N=C2SC(c3ccncc3)=NN12 | 1.8 | 59.5* | -7.6 | 16.8 | 5.0
Cc1ccc(NC(=O)CCNC(=O)Nc2ccccc2)cc1S(=O)(=O)N(C)C | -5.2 | -0.4 | 1.8 | 16.7 | -3.3
CCc1nnc(N/N=C/c2c(F)cccc2Cl)n1N | 15.1 | -1.4 | -2.3 | 1.6 | 41.0*
O=C(Nc1ccc2c(c1)OCO2)c1cc(-c2ccccc2Cl)on1 | -12.1 | -0.1 | -32.6 | 37.3* | 0.4
Cc1ccc(NS(=O)(=O)c2ccc3c(c2)C(=O)c2ccccc2C3=O)c(C)c1 | 80.6* | 0.4 | 2.8 | -0.3 | 4.8
Cc1c(C)c2c(cc(C)c3c(-c4ccc(Br)cc4)coc32)oc1=O | x | x | 0.4 | x | x
CCC(=O)N1CCc2cc(S(=O)(=O)CCC(=O)NCc3ccc(C)cc3)ccc21 | -9.5 | 0.3 | -4.7 | 0.5 | -0.4
O=C(Nc1cc(=O)c2ccccc2o1)N1CCOCC1 | -8.8 | 0.6 | 30.7* | -1.7 | -0.7
Cn1c(CCN2CCCC2)nc2cc(NS(=O)(=O)c3ccc(Cl)cc3)ccc21 | -28.1 | -0.1 | -5.9 | 2.7 | 1.2
COc1ccc(C(=O)NCC(c2ccco2)N(C)C)cc1S(=O)(=O)NCc1ccc(Cl)cc1 (stereo not given) | -39.3 | 0.2 | -24.4 | 77.7* | -2.3
CC(=O)Nc1ccc(S(=O)(=O)Nc2ccccc2C(=O)N2CCCCC2)cc1 | -9.2 | -1.2 | 30.9* | 2.9 | -3.7
COc1ccc(S(=O)(=O)NCC(c2ccco2)S(=O)(=O)c2cccs2)cc1F (stereo not given) | x | 2.8 | -0.7 | x | x
CC(C)(C)NC(=O)c1cnn(-c2ccccc2)c1C1CCN(C(=O)OC(C)(C)C)CC1 | x | 0.3 | -11.4 | x | x
O=[N+]([O-])c1ccc(-c2ccc(C=Nc3cccc4ccccc34)o2)cc1 | 14.5 | -0.6 | 3.7 | -3.7 | -0.4
N#C/C(=C\c1c(Cl)cccc1Cl)c1nc2ccccc2o1 | 57.9* | 0.7 | 5.5 | -6.4 | u
O=C1CC(c2ccco2)CC(O)=C1C=NCCN1CCN(C2CC(=O)N(c3ccccc3)C2=O)CC1 (stereo not given) | -1.4 | -0.1 | 47.2* | -7.5 | 0.6

Screens from PubChem.
